The structures appear in SMILES notation. The panel holds about 83,000 compounds, 20% with a hit somewhere; the sample as a whole holds those more often.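 For each line, cells grew in 96-well plates with the test compound present at a single concentration for 48 hours.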 Values without a mark were called inactive. Calls of active or inactive are those of the source. The calls were made as follows: active = growth percent below 10; inactive = the rest.

This assay concerns OVCAR-8 ovarian. Description: NCI-60 one-dose screen, 48 h (100 = growth as untreated, 0 = no growth, -100 = all killed). The note with it: 10 µM unless noted.
Turning to `NS(=O)(=O)c1ccc(Nc2nc(Nc3ccccc3)nc(-n3nc(-c4ccccc4)cc3-c3ccccc3)n2)cc1`, the growth was 40%. The figure for `C#Cc1nc(C2=C(C)C(O)/C(=N/O)C2)cs1` (centres undefined) is 94.3%; for `Cc1ccc2c(n1)C(=O)C(Cl)=C(Nc1cccc(C(C)C)c1)C2=O` it is 57.2%; for `CN1CCc2c(sc3ncnc(N/N=C/c4ccc(Cl)c(Cl)c4)c23)C1` it is 31.8%. For the compound `O=C(CSc1nnc(-c2ccc3nc(-c4ccc(Cl)cc4)[nH]c3c2)o1)Nc1ccc(C(=O)/C=C/c2ccc(Cl)cc2)cc1`, the growth is 97.1%. To `O=C(N/N=C/c1ccc(Br)s1)c1[nH]c2ccc(Br)cc2c1-c1ccccc1` belongs 2.61% (active); to `C#Cc1nc(C2=C(C)C(O)CC2)cs1` (centres undefined), 107%. As to `O=C(N/N=C/c1ccc[nH]1)c1[nH]c2ccc(Br)cc2c1-c1ccccc1`, the growth is 13%. The figure for `COc1ccc(/C=N/NC(=O)c2[nH]c3ccc(Br)cc3c2-c2ccccc2)s1` is 12.3%; for `C/C(=N\NC(N)=O)c1c(O)sc(=O)[nH]c1=O` it is 99.9%; for `C#Cc1nc(C2=C(C)C(=O)/C(=N/OC(C)=O)C2)cs1` it is 78.3%.

Take `Cn1ccnc1C(=O)/C=C/c1ccc(NC(=O)Nc2ccccc2)cc1`: the growth is -1.17% (active). The figure for `COc1cc(/C=C/C(=O)c2cc(OC)c(OC)c(OC)c2)ccc1OCc1ccccc1` is 16.8%. For `CC(O)C(NC(=O)C1CCCN1C(=O)CNC(=O)C1CC(=O)NCC(=O)NC(Cc2c[nH]c3ccccc23)C(=O)NC(Cc2ccc(O)cc2)C(=O)NCC(=O)NC(CO)C(=O)NC(CCC(N)=O)C(=O)NC(Cc2c[nH]c3ccccc23)C(=O)N1)C(=O)NCC(=O)NC(CCC(N)=O)C(=O)NC(CCCNC(=N)N)C(=O)NC(CC(=O)O)C(=O)O` (centres undefined), the growth was 101%. To `COc1cc(/C=C/C(=O)c2cc(OC)c(OC)c(OC)c2)ccc1OCc1ccc(F)cc1` belongs 15.4%.

In the case of `O=C(N/N=C/c1ccc([N+](=O)[O-])s1)c1[nH]c2ccc(Br)cc2c1-c1ccccc1`, the growth is -8.62% (active). The figure for `N#Cc1c(-c2ccc(Cl)cc2)nc2c(-c3ccccc3)c(Nc3ccccc3)nn2c1N` is 48.6%; for `O=C(Oc1ccc2ccc(=O)oc2c1)c1ccc(Cl)cc1` it is 105%. To `C#Cc1nc(C2=C(C)C(OC(=O)CCC(=O)O)CC2)cs1` (centres undefined) belongs 99.3%. Take `C#Cc1nc(C2=C(C)C(=N\O)/C(=N/O)C2)cs1`: the growth is 92.3%. The figure for `O=C(N/N=C/c1ccco1)c1[nH]c2ccc(Br)cc2c1-c1ccccc1` is 5.2% (active). With `COC(=O)C(Cc1ccccc1)NS(=O)(=O)/N=C1\NC(=O)NC1=C(Cl)Cl` (centres undefined), the growth is 102%. To `N#Cc1ccc(/C=N/NC(=O)c2[nH]c3ccc(Br)cc3c2-c2ccccc2)s1` belongs 2.33% (active); to `CCOc1ccc2nc(NC(=O)c3ccc(C(F)(F)F)cc3)sc2c1`, 107%.
